Experiments:
Assay in all cases: DAPPL (digital affinity profiling via proximity ligation, sequencing); 10 mM Tris-HCl pH 7.5, 50 mM NaCl, 1 mM DTT, 4% glycerol, room temperature, 30 min; GST-TFs on glutathione beads, 16-mer random dsDNA library, 0.1% formaldehyde crosslink after washing; high values mean tight binding
Settings in all cases: protein: recombinant; tags: N-terminal GST; dsDNA, one strand shown
ERF = target: T1, ERF (Homo sapiens, UniProt P50548 1-548)
T1 sequence: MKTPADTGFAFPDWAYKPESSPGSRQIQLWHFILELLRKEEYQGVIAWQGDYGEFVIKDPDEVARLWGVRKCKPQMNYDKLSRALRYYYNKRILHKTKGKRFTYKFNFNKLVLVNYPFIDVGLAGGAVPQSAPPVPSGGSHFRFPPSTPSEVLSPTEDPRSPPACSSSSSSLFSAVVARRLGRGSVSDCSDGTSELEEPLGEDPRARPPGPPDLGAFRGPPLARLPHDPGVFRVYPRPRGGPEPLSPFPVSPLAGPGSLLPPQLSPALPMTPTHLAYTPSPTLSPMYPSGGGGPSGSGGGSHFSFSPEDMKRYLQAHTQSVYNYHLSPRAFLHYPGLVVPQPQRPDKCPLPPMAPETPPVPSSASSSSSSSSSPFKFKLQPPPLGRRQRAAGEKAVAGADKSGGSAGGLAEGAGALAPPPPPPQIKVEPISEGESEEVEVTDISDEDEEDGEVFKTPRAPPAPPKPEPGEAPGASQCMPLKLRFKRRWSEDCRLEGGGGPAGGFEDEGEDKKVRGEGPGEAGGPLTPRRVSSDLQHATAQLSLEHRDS
How it was run: (§1)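 Sequencing on an Illumina NextSeq500 followed washing, crosslinking with 0.1% formaldehyde, proximity ligation (BsaI/T4 ligase, 1 h, 37 °C) and PCR amplification of pools that had been incubated for 30 min at room temperature with 200 nmole of a random double-stranded 16-mer DNA library in Tris/NaCl/DTT/glycerol buffer. Each pool held DNA-barcoded human transcription factors, expressed in yeast as GST fusions and captured on glutathione beads, plus a tag-only sample. Binding signal is a hexamer's read frequency for a factor divided by its frequency in the tag-only sample.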

ETV3L = target: T2, ETV3L (Homo sapiens, UniProt Q6ZN32 1-361)
T2 sequence: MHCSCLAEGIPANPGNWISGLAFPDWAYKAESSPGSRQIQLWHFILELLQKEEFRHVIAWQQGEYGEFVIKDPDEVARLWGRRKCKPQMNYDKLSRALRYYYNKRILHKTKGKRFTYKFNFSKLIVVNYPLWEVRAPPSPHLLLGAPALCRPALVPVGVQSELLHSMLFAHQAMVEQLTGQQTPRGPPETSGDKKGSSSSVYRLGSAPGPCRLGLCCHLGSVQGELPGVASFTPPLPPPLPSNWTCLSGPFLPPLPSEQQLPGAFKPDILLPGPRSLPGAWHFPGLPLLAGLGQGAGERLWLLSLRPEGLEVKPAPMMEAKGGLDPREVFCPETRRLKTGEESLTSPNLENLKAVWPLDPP
How it was run: as §1

ETS2 = target: T3, ETS2 (Homo sapiens, UniProt P15036 1-469)
T3 sequence: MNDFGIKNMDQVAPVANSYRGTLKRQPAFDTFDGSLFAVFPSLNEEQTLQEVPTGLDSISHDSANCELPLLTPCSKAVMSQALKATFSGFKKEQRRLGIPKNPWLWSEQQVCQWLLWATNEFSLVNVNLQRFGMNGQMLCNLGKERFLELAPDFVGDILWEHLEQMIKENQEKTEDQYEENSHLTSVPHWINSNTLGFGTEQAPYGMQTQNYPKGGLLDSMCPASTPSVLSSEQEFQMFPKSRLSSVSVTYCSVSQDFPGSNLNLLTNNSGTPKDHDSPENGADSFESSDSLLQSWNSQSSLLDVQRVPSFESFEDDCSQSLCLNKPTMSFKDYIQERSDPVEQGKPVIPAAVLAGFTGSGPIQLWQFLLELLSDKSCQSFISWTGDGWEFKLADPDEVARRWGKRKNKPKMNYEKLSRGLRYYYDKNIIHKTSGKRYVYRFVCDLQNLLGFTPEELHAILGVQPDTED
How it was run: as §1

SPDEF = target: T4, SPDEF (Homo sapiens, UniProt O95238 1-335)
T4 sequence: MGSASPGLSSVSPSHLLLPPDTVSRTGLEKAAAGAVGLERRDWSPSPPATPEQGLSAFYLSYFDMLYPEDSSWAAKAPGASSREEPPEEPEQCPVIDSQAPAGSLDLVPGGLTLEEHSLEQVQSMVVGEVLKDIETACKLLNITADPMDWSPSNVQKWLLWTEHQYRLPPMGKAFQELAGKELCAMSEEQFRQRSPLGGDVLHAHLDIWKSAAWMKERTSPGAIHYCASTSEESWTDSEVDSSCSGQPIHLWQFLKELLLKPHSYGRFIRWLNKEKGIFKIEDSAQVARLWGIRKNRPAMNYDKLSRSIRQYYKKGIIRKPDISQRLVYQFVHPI
How it was run: as §1

ETV7 = target: T5, ETV7 (Homo sapiens, UniProt Q9Y603 1-341)
T5 sequence: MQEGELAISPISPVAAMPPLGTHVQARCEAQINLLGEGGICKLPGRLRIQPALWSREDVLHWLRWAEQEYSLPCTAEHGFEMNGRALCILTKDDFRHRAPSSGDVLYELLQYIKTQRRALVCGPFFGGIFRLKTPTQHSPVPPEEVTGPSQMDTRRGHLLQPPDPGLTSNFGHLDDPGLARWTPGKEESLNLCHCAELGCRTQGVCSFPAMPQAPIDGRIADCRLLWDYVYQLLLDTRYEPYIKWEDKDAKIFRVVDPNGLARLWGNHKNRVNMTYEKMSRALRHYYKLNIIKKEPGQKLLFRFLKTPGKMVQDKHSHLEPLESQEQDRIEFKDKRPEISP
How it was run: as §1

ELF5 = target: T6, ELF5 (Homo sapiens, UniProt Q9UKW6-2 1-255)
T6 sequence: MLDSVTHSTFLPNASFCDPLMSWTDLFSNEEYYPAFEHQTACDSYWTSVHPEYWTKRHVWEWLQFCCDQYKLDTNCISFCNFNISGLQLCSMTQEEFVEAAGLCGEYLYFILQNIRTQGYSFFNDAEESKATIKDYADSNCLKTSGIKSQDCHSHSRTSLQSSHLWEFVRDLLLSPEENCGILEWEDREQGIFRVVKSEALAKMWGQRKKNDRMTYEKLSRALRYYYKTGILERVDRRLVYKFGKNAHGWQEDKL
How it was run: as §1

ETV3 = target: T7, ETV3 (Homo sapiens, UniProt P41162-2 1-143)
T7 sequence: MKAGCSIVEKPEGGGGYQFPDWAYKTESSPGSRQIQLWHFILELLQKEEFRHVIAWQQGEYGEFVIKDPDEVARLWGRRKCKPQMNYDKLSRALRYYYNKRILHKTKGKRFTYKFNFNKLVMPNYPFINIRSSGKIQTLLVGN
How it was run: as §1

ETV6 = ETV6 (Homo sapiens, UniProt P41212 1-452)
Chain of ETV6 (P41212 whole entry): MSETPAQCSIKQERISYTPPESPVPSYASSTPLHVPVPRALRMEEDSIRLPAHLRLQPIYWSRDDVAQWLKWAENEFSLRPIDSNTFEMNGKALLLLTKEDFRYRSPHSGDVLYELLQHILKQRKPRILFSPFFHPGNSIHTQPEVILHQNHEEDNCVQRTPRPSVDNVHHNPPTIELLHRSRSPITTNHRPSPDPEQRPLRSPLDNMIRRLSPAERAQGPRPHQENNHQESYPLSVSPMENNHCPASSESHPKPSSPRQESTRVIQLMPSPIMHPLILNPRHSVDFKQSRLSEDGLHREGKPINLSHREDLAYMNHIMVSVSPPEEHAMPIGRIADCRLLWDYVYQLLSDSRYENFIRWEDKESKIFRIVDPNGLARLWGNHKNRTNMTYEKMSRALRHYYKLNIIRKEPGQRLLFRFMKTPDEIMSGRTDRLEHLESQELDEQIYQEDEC
How it was run: as §1

Row | Sequence | binding signal (ERF) | binding signal (ETV3L) | binding signal (ETS2) | binding signal (SPDEF) | binding signal (ETV7) | binding signal (ELF5) | binding signal (ETV3) | binding signal (ETV6)
1 | TTCATA | 1.19 fold enrichment (6-mer frequency, TF over GST control) | 1.23 fold enrichment (6-mer frequency, TF over GST control) | 1.15 fold enrichment (6-mer frequency, TF over GST control) | 1.1 fold enrichment (6-mer frequency, TF over GST control) | 1.12 fold enrichment (6-mer frequency, TF over GST control) | 1.15 fold enrichment (6-mer frequency, TF over GST control) | 1.16 fold enrichment (6-mer frequency, TF over GST control) | 1.14 fold enrichment (6-mer frequency, TF over GST control)
2 | GAAGCG | 1.29 fold enrichment (6-mer frequency, TF over GST control) | 1.32 fold enrichment (6-mer frequency, TF over GST control) | 1.33 fold enrichment (6-mer frequency, TF over GST control) | 1.29 fold enrichment (6-mer frequency, TF over GST control) | 1.36 fold enrichment (6-mer frequency, TF over GST control) | 1.35 fold enrichment (6-mer frequency, TF over GST control) | 1.36 fold enrichment (6-mer frequency, TF over GST control) | 1.43 fold enrichment (6-mer frequency, TF over GST control)
3 | ATAGCA | 1.24 fold enrichment (6-mer frequency, TF over GST control) | 1.19 fold enrichment (6-mer frequency, TF over GST control) | 1.22 fold enrichment (6-mer frequency, TF over GST control) | 1.12 fold enrichment (6-mer frequency, TF over GST control) | 1.06 fold enrichment (6-mer frequency, TF over GST control) | 1.16 fold enrichment (6-mer frequency, TF over GST control) | 1.19 fold enrichment (6-mer frequency, TF over GST control) | 1.18 fold enrichment (6-mer frequency, TF over GST control)
4 | CACCCT | 1.09 fold enrichment (6-mer frequency, TF over GST control) | 1.26 fold enrichment (6-mer frequency, TF over GST control) | 1.09 fold enrichment (6-mer frequency, TF over GST control) | 1.13 fold enrichment (6-mer frequency, TF over GST control) | 1.04 fold enrichment (6-mer frequency, TF over GST control) | 1.11 fold enrichment (6-mer frequency, TF over GST control) | 1.24 fold enrichment (6-mer frequency, TF over GST control) | 1.05 fold enrichment (6-mer frequency, TF over GST control)
5 | GACCTC | 1.52 fold enrichment (6-mer frequency, TF over GST control) | 1.51 fold enrichment (6-mer frequency, TF over GST control) | 1.38 fold enrichment (6-mer frequency, TF over GST control) | 1.29 fold enrichment (6-mer frequency, TF over GST control) | 1.33 fold enrichment (6-mer frequency, TF over GST control) | 1.32 fold enrichment (6-mer frequency, TF over GST control) | 1.28 fold enrichment (6-mer frequency, TF over GST control) | 1.42 fold enrichment (6-mer frequency, TF over GST control)
6 | AACCGG | 1.42 fold enrichment (6-mer frequency, TF over GST control) | 1.43 fold enrichment (6-mer frequency, TF over GST control) | 1.46 fold enrichment (6-mer frequency, TF over GST control) | 1.8 fold enrichment (6-mer frequency, TF over GST control) | 1.36 fold enrichment (6-mer frequency, TF over GST control) | 1.52 fold enrichment (6-mer frequency, TF over GST control) | 1.6 fold enrichment (6-mer frequency, TF over GST control) | 1.5 fold enrichment (6-mer frequency, TF over GST control)
7 | TGATGA | 1.25 fold enrichment (6-mer frequency, TF over GST control) | 1.4 fold enrichment (6-mer frequency, TF over GST control) | 1.28 fold enrichment (6-mer frequency, TF over GST control) | 1.19 fold enrichment (6-mer frequency, TF over GST control) | 1.26 fold enrichment (6-mer frequency, TF over GST control) | 1.21 fold enrichment (6-mer frequency, TF over GST control) | 1.33 fold enrichment (6-mer frequency, TF over GST control) | 1.34 fold enrichment (6-mer frequency, TF over GST control)

— article PMC7862700, “An all-to-all approach to the identification of sequence-specific readers for epigenetic DNA modifications on cytosine”
